MsrA inh = bovine MsrA enzyme inhibitors, primary screen, biochemical, absorbance, HTS; purified bovine MsrA, absorbance read-out; AID 651718, 2012; Methionine sulfoxide reductase A (Bos taurus); inhibition, % at 15.5 µM; actives 0.75% (n = 360,000); in the data active means inhibition above about 4.5%
NPR2 activator = human GC-B receptor activators, primary screen, HEK293 GC-B cells, cGMP TR-FRET, EC30 CNP. 0% at EC30 CNP, 100% saturating CNP. activation, % at 10 µM. actives 0.11% (n = 370,000);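 active means activation at 10 µM reaching about 35% in either raw or pattern-adjusted values, limit read from the data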
NPR1 activator = GC-A stimulated cGMP production enhancers – HEK293 GC-A cells, cGMP TR-FRET, EC30 ANP, primary screen; activation, % at 10 µM; AID 1671463, 2021; 0% at EC30 ANP, 100% saturating ANP; actives 0.14% (n = 370,000); Atrial natriuretic peptide receptor 1 (Homo sapiens), P16066; in the data active means activation above about 40%
HTR2A ag = mouse Htr2a agonists via beta-arrestin recruitment, primary screen, cell-based, luminescence | CHO-K1 mHTR2A beta-arrestin complementation; percent of 30 µM serotonin response | activation, % at 7.6 µM | actives 0.66% (n = 360,000) | AID 624169, 2012;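 active means activation above a run cutoff, the mean activation of all tested compounds plus 3 SD, cut at about 14% in these data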
bovine MsrA act = bovine MsrA enzyme activators, primary screen, biochemical, absorbance, HTS; Methionine sulfoxide reductase A (Bos taurus); purified bovine MsrA, absorbance read-out; activation, % at 10.6 µM; actives 0.3% (n = 360,000); in the data active means activation above about 7.5%
OPRM1 ag = OPRM1 agonists via beta-arrestin recruitment, confirmation, counter-screen for mouse HTR2A agonist project, cell-based, luminescence, single concentration. shares compounds with HTR2A ag. U2OS OPRM1 beta-arrestin PathHunter; DMSO 0%, DAMGO 9.3 µM 100%. activation, % at 9.3 µM. actives 5.3% (n = 2,300);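 active means mean activation above the mean of DMSO-only wells plus 3 SD, cut at about 0.5% in these data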
Target sequence (P35372 whole entry, looked up): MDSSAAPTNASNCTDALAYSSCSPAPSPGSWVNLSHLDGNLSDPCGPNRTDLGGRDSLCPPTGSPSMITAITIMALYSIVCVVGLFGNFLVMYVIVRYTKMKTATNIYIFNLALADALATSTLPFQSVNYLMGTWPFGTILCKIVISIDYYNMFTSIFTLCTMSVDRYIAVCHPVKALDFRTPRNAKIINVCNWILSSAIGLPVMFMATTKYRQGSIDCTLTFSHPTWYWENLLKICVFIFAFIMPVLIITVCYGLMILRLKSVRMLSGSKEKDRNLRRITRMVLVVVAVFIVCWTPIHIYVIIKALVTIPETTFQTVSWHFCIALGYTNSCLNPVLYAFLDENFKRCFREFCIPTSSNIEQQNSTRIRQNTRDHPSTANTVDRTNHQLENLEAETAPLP
HTR2A ag conf = mouse HTR2A agonists, beta-arrestin recruitment, confirmation, cell-based, luminescence, CHO-K1 PathHunter, triplicate; AID 624381, 2012; actives 19% (n = 2,300); shares compounds with HTR2A ag; DMSO 0%, 30 µM serotonin 100%; activation, % at 7.6 µM;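 active means mean activation across triplicates above the hit threshold derived in the original primary screen, cut at about 15% in these data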
Each line names hits and unclear results; the compound was inactive in the other large screens (follow-up assays come after a bar, where shown). Hits are enriched below; roughly 1.8% of the tested compounds scored in any of these assays.

CCCC1CCC2(CC1)CCC2OC(=O)Nc1ccccc1C (stereo not given)	none (no result: MsrA inh, HTR2A ag, bovine MsrA act)
CCN(C(=O)CSc1ccc2ccccc2c1)C1CCS(=O)(=O)C1 (stereo not given)	HTR2A ag 16 | OPRM1 ag inactive | HTR2A ag conf inactive
CC(=O)C1CCN(Cc2ccccc2)CC1	none
Cc1nc2ccccn2c1C(O)(c1ccccc1)c1ccccc1	none (no result: MsrA inh, HTR2A ag, bovine MsrA act)
O=C(NCCCN1CCN(c2ccc(F)cc2)CC1)Nc1ccc(Cl)cc1	none (no result: MsrA inh, HTR2A ag, bovine MsrA act)
c1ccc(-c2ccc(CNc3nc(-c4ccccn4)nnc3-c3ccccc3)cc2)cc1	none (no result: MsrA inh, HTR2A ag, bovine MsrA act)
Cc1nnc(SCC(=O)c2ccc([N+](=O)[O-])cc2)s1	HTR2A ag 15 | OPRM1 ag 0.5 | HTR2A ag conf inactive
CC(C)c1ccc(NC(=O)COc2ccc(S(=O)(=O)N3CCOCC3)cc2)cc1	none
CCOC(=O)C1(C)CCCCCN1C(=O)c1snnc1C (stereo not given)	none
CC(C)(C)c1ccc(S(=O)(=O)N2CCCC(C(=O)NCCN3CCC(Cc4ccccc4)CC3)C2)cc1 (stereo not given)	none (no result: MsrA inh, HTR2A ag, bovine MsrA act)
COc1ccc(C(=O)OCCCN(C)C2CN(Cc3cn(Cc4cccc(F)c4)nn3)S(=O)(=O)C2)cc1OC (stereo not given)	none (no result: MsrA inh, HTR2A ag, bovine MsrA act)
COc1ccc(/C=N/NC(=O)c2cccc([N+](=O)[O-])c2)cc1OC(=O)c1ccc(C)cc1	HTR2A ag 20.1 | OPRM1 ag inactive | HTR2A ag conf inactive
O=C(CNS(=O)(=O)c1ccccc1)N1CCN(Cc2ccccc2)CC1	none
COc1ccc(CCNC(=O)c2c(Cl)ccc(Cl)c2OC)cc1OC	HTR2A ag 31 | OPRM1 ag inactive | HTR2A ag conf inactive
CCOc1ccc(C(=O)Nc2c3c(nn2-c2cccc(C)c2C)CS(=O)C3)cc1 (stereo not given)	HTR2A ag 17 | OPRM1 ag inactive | HTR2A ag conf inactive
COc1ccc(C(=O)N(C)C2CCCN(Cc3ccccc3F)C2)cc1OC (stereo not given)	HTR2A ag 16.9 | OPRM1 ag inactive | HTR2A ag conf inactive
O=C(NNC(=O)C1CC1c1ccccc1)Nc1ccccc1 (stereo not given)	none
COc1ccc(/C=C2\SC(=O)N(CC(=O)Nc3ccc(O)cc3)C2=O)cc1OC	none
CCN(/N=C/c1ccc(Cl)cc1)c1cc(=O)n(C)c(=O)[nH]1	none
Cc1nc(-c2nc(-c3c(C(=O)NNC(=O)Nc4cccc(Cl)c4)noc3C)cs2)cs1	HTR2A ag 19 | OPRM1 ag inactive | HTR2A ag conf 52
COC(=O)[C@]12C[C@H](CC(=O)NCc3cccc(C(F)(F)F)c3)C(=O)N(Cc3ccc(Cl)cc3Cl)C1=C[C@H](C(C)(C)C)O[C@@H]2C	none (no result: MsrA inh, HTR2A ag, bovine MsrA act)
O=C(CSc1n[nH]c(=O)[nH]c1=O)N/N=C/c1ccccc1O	none
COc1cccc(N2CCN(Cc3nc(N)nc(N4CCCc5ccccc54)n3)CC2)c1	HTR2A ag 17 | OPRM1 ag inactive | HTR2A ag conf 42
C[C@@H](O)CC(=O)O	none
COC(=O)C(C(=O)OC)C1OC23CN(S(=O)(=O)c4ccc(C)cc4)C=CC2(C)C3c2ccccc21 (stereo not given)	none (no result: MsrA inh, HTR2A ag, bovine MsrA act)
Cc1cc(-n2nc(C)cc2C)n2nc(C)c(-c3ccc(Cl)cc3)c2n1	none
N#Cc1ccc(NCCCN2CCC(C(O)(c3ccccc3)c3ccccc3)CC2)cc1	none (no result: MsrA inh, HTR2A ag, bovine MsrA act)
COCCN(C(=O)c1ccc(-c2ccc(Cl)cc2)o1)c1c(N)n(CC(C)C)c(=O)[nH]c1=O	none
O=C1Nc2ccccc2-n2nnnc2C1N1CCN(C(=O)c2ccco2)CC1 (stereo not given)	HTR2A ag 20.1 (no result: bovine MsrA act) | OPRM1 ag inactive | HTR2A ag conf inactive
Cc1cc(C)c(S(=O)(=O)/N=C2\C=C(NS(=O)(=O)c3ccccc3)C(=O)c3ccccc32)c(C)c1	none
NC(=O)C1CCN(CC(=O)Nc2ccc3c(c2)OCCO3)CC1	none
COc1ccc(OC)c(NC(=S)N(CCc2c(C)[nH]c3ccc(C)cc23)Cc2cccs2)c1	HTR2A ag 20.1 | OPRM1 ag inactive | HTR2A ag conf inactive
N#Cc1ccc(CN2CCN(C(=O)CNS(=O)(=O)c3ccc4c(c3)OCCCO4)CC2)cc1	HTR2A ag 15 | OPRM1 ag inactive | HTR2A ag conf inactive
O=S(=O)(Nc1cccc(-n2cnnn2)c1)c1ccccc1	HTR2A ag 15 | OPRM1 ag inactive | HTR2A ag conf inactive
COC(=O)c1[nH]c2ccccc2c1NC(=O)CCN1CCSCC1	HTR2A ag 16.0 | OPRM1 ag inactive | HTR2A ag conf inactive
CCN(Cc1nc(-c2ccccc2)no1)C(=O)c1ccco1	none
Cn1c(NC(=O)C[n+]2cc(-c3ccc(F)cc3)n3c2CCC3)cc(=O)n(C)c1=O	HTR2A ag 15 | OPRM1 ag inactive | HTR2A ag conf inactive
CCCC[C@H]1C2CC(OC(=O)Nc3ccc(C(F)(F)F)cc3)C(C2)[C@H]2CCCCN21 (stereo not given in full)	none (no result: MsrA inh, HTR2A ag, bovine MsrA act)
COc1ccc(Nc2nc(N3CCN(C)CC3)nc3ccccc23)c(OC)c1	HTR2A ag 16.1 | OPRM1 ag inactive | HTR2A ag conf 18.8
COc1cc(NC(=O)CCc2nnc3ccc(N4CCCCC4)nn23)cc(OC)c1OC	HTR2A ag 16 | OPRM1 ag inactive | HTR2A ag conf inactive
COc1ccc(CN(C)C(=O)c2ccc(NS(=O)(=O)c3ccc(C)c([N+](=O)[O-])c3)cc2)c(OC)c1OC	HTR2A ag 18 | OPRM1 ag inactive | HTR2A ag conf inactive
Nc1ncnc(N)c1N=Nc1ccccc1	HTR2A ag 21.1 | OPRM1 ag inactive | HTR2A ag conf inactive
CSc1ccc(C=NNC(=O)c2cc(-c3ccc(Cl)cc3)n[nH]2)cc1	none (no result: MsrA inh, HTR2A ag, bovine MsrA act)
CCOC(=O)Cc1nnc(NC(=O)C(CC)Sc2nncn2C)s1 (stereo not given)	HTR2A ag 14 | OPRM1 ag inactive | HTR2A ag conf inactive
O=C(COC(=O)c1cc(=O)[nH]c2ccccc12)NC1CCCCCCC1	none
CC(=O)c1c(C)[nH]c(C(=O)Nc2ccccn2)c1C	HTR2A ag 15.3 | OPRM1 ag inactive | HTR2A ag conf inactive
COc1ccc(C=Nn2c(-c3ccc(F)cc3)n[nH]c2=S)c(OC)c1OC	none (no result: MsrA inh, HTR2A ag, bovine MsrA act)

Screening results as filed in PubChem BioAssay.
